From article PMC4336329 (PLoS ONE, 2015)
The campaign covered roughly 310,000 compounds. About 14,000 (4.5%) showed an effect of 50% or more. The effect is printed as a negative number. The sample holds strong results, similar compounds and a random draw of the others, so the mix is not that of the screen.
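Note: peak tail current of the secondary pulse compared with the same well before compound.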

What follows are compounds tested against human ether-à-go-go-related gene (hERG) potassium channel (human, UniProt Q12809) (assay: primary screen, population patch clamp on CHO cells stably expressing hERG; higher = less effect of the substance).
Chain of human ether-à-go-go-related gene (hERG) potassium channel (Q12809 whole entry, looked up): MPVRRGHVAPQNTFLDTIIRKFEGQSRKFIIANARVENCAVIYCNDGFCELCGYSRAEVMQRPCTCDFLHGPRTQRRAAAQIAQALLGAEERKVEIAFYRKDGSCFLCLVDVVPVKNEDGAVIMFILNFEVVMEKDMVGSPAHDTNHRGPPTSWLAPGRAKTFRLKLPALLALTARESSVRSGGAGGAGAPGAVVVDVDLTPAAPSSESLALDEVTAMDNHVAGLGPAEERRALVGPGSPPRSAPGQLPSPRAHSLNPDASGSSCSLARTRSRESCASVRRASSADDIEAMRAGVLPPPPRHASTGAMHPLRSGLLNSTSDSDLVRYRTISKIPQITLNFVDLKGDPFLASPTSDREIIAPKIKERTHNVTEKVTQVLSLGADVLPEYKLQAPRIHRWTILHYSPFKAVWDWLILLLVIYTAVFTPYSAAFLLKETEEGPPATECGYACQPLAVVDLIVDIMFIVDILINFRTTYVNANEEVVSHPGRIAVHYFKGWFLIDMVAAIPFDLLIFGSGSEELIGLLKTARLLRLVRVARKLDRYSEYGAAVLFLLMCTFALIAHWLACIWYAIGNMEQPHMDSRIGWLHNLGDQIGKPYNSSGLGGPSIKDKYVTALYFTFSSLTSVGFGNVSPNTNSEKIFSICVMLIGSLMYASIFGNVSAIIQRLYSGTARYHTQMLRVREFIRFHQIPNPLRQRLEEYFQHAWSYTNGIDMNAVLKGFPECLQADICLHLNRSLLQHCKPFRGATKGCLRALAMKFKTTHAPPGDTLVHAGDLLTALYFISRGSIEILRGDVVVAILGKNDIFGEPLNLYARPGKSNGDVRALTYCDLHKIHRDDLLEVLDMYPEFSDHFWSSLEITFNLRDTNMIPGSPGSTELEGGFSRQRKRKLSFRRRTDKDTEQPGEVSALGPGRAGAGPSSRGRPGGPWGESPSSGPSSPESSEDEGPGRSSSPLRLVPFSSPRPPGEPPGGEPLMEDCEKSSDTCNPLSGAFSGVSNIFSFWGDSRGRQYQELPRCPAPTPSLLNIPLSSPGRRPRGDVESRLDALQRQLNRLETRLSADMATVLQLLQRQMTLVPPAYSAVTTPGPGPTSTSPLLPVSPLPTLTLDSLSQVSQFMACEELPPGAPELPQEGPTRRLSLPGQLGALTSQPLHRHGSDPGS
In the case of `O=C(O)C(=O)O.O=C(c1cccs1)N1CCN(Cc2cccc([N+](=O)[O-])c2)CC1`, the “hERG current change (%, negative = inhibition) at 10uM” value is reported as -33.1%. For `O=C(O)c1ccc2c(c1)C1C=CCC1C(c1cc3c(cc1Br)OCO3)N2` (centres unmarked), the “hERG current change (%, negative = inhibition) at 10uM” value was 21.2%. In the case of `Cc1ccc(S(=O)(=O)NCC(=O)OCN2C(=O)c3ccccc3C2=O)cc1`, the “hERG current change (%, negative = inhibition) at 10uM” value is reported as 5.91%. With `Cc1cc(S(=O)(=O)N2CCCC(C(=O)Nc3ccc(C(=O)O)cc3)C2)ccc1Cl` (centres unmarked) the “hERG current change (%, negative = inhibition) at 10uM” value was 10.2%. `CC1CCCC(NS(=O)(=O)c2cc(Br)cnc2N)C1C` (centres unmarked) was tested, and the “hERG current change (%, negative = inhibition) at 10uM” value was -8.36%. For `Cc1ccccc1N1CCN(CCCOc2ccc3c(C)cc(=O)oc3c2)CC1`, the “hERG current change (%, negative = inhibition) at 10uM” value was -75.3%. With `O=C(O)CCC(C(=O)O)n1c(O)c(C2=c3ccccc3=NC2=O)sc1=S` (centres unmarked) the “hERG current change (%, negative = inhibition) at 10uM” value was 20.5%. With `CC(NC(=O)c1cc(S(=O)(=O)N2CCOCC2)ccc1F)c1ccc(-n2ccnc2)cc1` (centres unmarked) the “hERG current change (%, negative = inhibition) at 10uM” value was -72.2%. In the case of `Cc1ccc(CC2CC(=O)N(CCc3ccc4c(c3)OCO4)C2=O)cc1` (centres unmarked), the “hERG current change (%, negative = inhibition) at 10uM” value is reported as 3.17%. For `CCOC(=O)c1c(C)n(Cc2ccccc2)c2ccc(O)cc12`, the “hERG current change (%, negative = inhibition) at 10uM” value was 4.43%. In the case of `O=C(NCCCc1ccccc1)c1cc(COc2c(F)cccc2F)on1`, the “hERG current change (%, negative = inhibition) at 10uM” value is reported as -6.23%. For `CCOc1ccccc1N1C(=O)NC(=O)/C(=C/c2ccc3c4c(cccc24)CC3)C1=O`, the “hERG current change (%, negative = inhibition) at 10uM” value was 2.74%. With `CN1CCN(C(=O)Nc2ccccc2)CC1.O=C(O)C(=O)O` the “hERG current change (%, negative = inhibition) at 10uM” value was 23.2%. With `COc1ccc(CCNC(=O)Cc2cccc(C(F)(F)F)c2)cc1OC` the “hERG current change (%, negative = inhibition) at 10uM” value was 5.75%. For `Cc1cc(Cl)ccc1OCC(=O)NNC(=O)c1cnccn1`, the “hERG current change (%, negative = inhibition) at 10uM” value was 11.6%. `COc1ccc(S(=O)(=O)NCC2CCCN(Cc3cn(C)nc3C)C2)cc1` (centres unmarked) was tested, and the “hERG current change (%, negative = inhibition) at 10uM” value was 8.1%. For `Cc1ccc(-n2c(C)cc(C(=O)NS(=O)(=O)c3ccc(C)cc3)c2C)cc1`, the “hERG current change (%, negative = inhibition) at 10uM” value was -30.8%. For `O=C(/C=C/c1ccc([N+](=O)[O-])cc1)NCCc1ccccc1`, the “hERG current change (%, negative = inhibition) at 10uM” value was -14.4%. In the case of `CCCN1CCN(C(=O)c2cccc3c2C(=O)N(CCOC)C3)CC1`, the “hERG current change (%, negative = inhibition) at 10uM” value is reported as 13%. `Cc1c(C(=O)NN2CCOCC2)oc2c1ccc1ccccc12` was tested, and the “hERG current change (%, negative = inhibition) at 10uM” value was 2.24%. With `CN1CCN(CC/C=C2/c3ccccc3Sc3ccc(S(=O)(=O)N(C)C)cc32)CC1` the “hERG current change (%, negative = inhibition) at 10uM” value was -64.7%. For `CCS(=O)(=O)n1nc(-c2ccc(OC)cc2)nc1N`, the “hERG current change (%, negative = inhibition) at 10uM” value was 11.6%. For `COc1cc(-c2cc(C(=O)Nc3ccc(S(N)(=O)=O)cc3)c3ccccc3n2)cc(OC)c1OC`, the “hERG current change (%, negative = inhibition) at 10uM” value was 29.2%. With `COc1cccc(C(=O)N(CN2CCCC2=O)c2cccc(Cl)c2)c1` the “hERG current change (%, negative = inhibition) at 10uM” value was -25.4%. In the case of `Cc1[nH]c2ccc(F)cc2c1CCN(Cc1ccncc1)C(=S)Nc1ccc(F)cc1`, the “hERG current change (%, negative = inhibition) at 10uM” value is reported as -38.4%. `Cc1ccc2c(c1)C(c1ccccc1)N(C(=O)c1cccc([N+](=O)[O-])c1)CC(=O)N2` (centres unmarked) was tested, and the “hERG current change (%, negative = inhibition) at 10uM” value was -55.6%. `CC(=O)c1ccc2c(c1)C1C=CCC1C(c1ccncc1)N2` (centres unmarked) was tested, and the “hERG current change (%, negative = inhibition) at 10uM” value was -21%. `CCn1c2ccccc2c2cc(CN3CCN(S(=O)(=O)CC)CC3)ccc21.O=C(O)C(=O)O` was tested, and the “hERG current change (%, negative = inhibition) at 10uM” value was -13.4%. `O=C(Nc1cccc2ncccc12)c1ccccc1Cl` was tested, and the “hERG current change (%, negative = inhibition) at 10uM” value was 18.6%. `C=C1CCN([C@@H](CC(C)C)C(=O)N2CCOCC2)S(=O)(=O)c2ccccc21` was tested, and the “hERG current change (%, negative = inhibition) at 10uM” value was 13.3%. With `Cc1cc2oc(=O)cc(CN3CCCCC3C)c2cc1C(C)C` (centres unmarked) the “hERG current change (%, negative = inhibition) at 10uM” value was -22%. `COc1ccc(C(=O)NCc2ccccc2OC)c(OC)c1` was tested, and the “hERG current change (%, negative = inhibition) at 10uM” value was -11.6%. For `Cc1ccn2c(Nc3ccc4c(c3)OCO4)c(-c3ccccn3)nc2c1`, the “hERG current change (%, negative = inhibition) at 10uM” value was -67.4%. For `Cc1ccc(S(=O)(=O)Nc2cc(-c3ccccc3)nn2C)cc1Cl`, the “hERG current change (%, negative = inhibition) at 10uM” value was 12.2%. With `CCOc1nc(NCCN2CCOCC2)nc(Nc2ccc([N+](=O)[O-])cc2)n1` the “hERG current change (%, negative = inhibition) at 10uM” value was -93.1%. In the case of `COc1ccc(NC(=O)COC(=O)CNS(=O)(=O)c2ccc(F)c(F)c2F)cc1OC`, the “hERG current change (%, negative = inhibition) at 10uM” value is reported as 21.3%. `COc1ccc(C)cc1NC(=O)C1CCCN(S(=O)(=O)c2ccc3c(c2)CCCN3C(C)=O)C1` (centres unmarked) was tested, and the “hERG current change (%, negative = inhibition) at 10uM” value was -2.38%. `COc1ccc2nc(C)cc(NCCN3CCOCC3)c2c1` was tested, and the “hERG current change (%, negative = inhibition) at 10uM” value was 15.4%. For `CCCCN(CCCC)CCNC(=O)CN1C(=O)COc2ccc(S(=O)(=O)N3CCC(C)CC3)cc21`, the “hERG current change (%, negative = inhibition) at 10uM” value was -66.5%. In the case of `CCC(=O)Nc1sc2c(c1C(=O)OC)CCN(Cc1ccccc1)C2.Cl`, the “hERG current change (%, negative = inhibition) at 10uM” value is reported as -62.9%. In the case of `Cc1nn2c(NCCCn3ccnc3)cc(C(C)C)nc2c1-c1ccccc1`, the “hERG current change (%, negative = inhibition) at 10uM” value is reported as -23.5%. With `Cc1ccccc1N1CCN(C2CCCN(C(=O)CN3CCCC3=O)C2)CC1` (centres unmarked) the “hERG current change (%, negative = inhibition) at 10uM” value was 5.78%. In the case of `CCOC(=O)c1c2c3c(cccc3n(C)c1=O)C(=O)c1ccccc1-2`, the “hERG current change (%, negative = inhibition) at 10uM” value is reported as -71.8%. In the case of `C[C@@H](CSc1ccccc1)CN1CC[C@H](NC(=O)OCc2ccccc2)CCC1=O`, the “hERG current change (%, negative = inhibition) at 10uM” value is reported as -44.2%. `COc1cc(CN2CCC(C(N)=O)CC2)ccc1OCc1ccccc1.O=C(O)C(=O)O` was tested, and the “hERG current change (%, negative = inhibition) at 10uM” value was -39.9%. With `Cc1cccc(NC(=O)C(=O)NCc2ccc3c(c2)OCO3)c1C` the “hERG current change (%, negative = inhibition) at 10uM” value was -16.5%. In the case of `Cc1ccc(/C=C2\SC(=S)N(CCC(=O)NNC(=O)c3cccnc3)C2=O)cc1`, the “hERG current change (%, negative = inhibition) at 10uM” value is reported as 1.06%. `CC(C)(C)c1ccc(NC(=O)N2CCCN(c3ccc([N+](=O)[O-])cn3)CC2)cc1` was tested, and the “hERG current change (%, negative = inhibition) at 10uM” value was -25.9%. With `COc1ccc2c(c1)c1ccccc1n2C` the “hERG current change (%, negative = inhibition) at 10uM” value was 11%. In the case of `COc1cccc(CNC(=O)CCC2CCCN(C/C=C/c3ccccc3OC)C2)c1` (centres unmarked), the “hERG current change (%, negative = inhibition) at 10uM” value is reported as -68.5%. `Cc1nc2ccccc2c(=O)n1NC(=O)C1CC1` was tested, and the “hERG current change (%, negative = inhibition) at 10uM” value was 16.3%. `Cc1cc(C)cc(NC(=S)N2CCN(CCO)CC2)c1` was tested, and the “hERG current change (%, negative = inhibition) at 10uM” value was 14.3%. For `COc1ccc2c(c1)OC(O)(C(F)(F)F)CC2=O` (centres unmarked), the “hERG current change (%, negative = inhibition) at 10uM” value was -5.68%. `CCOc1ccc(OCCOCCN2CCOCC2)cc1.O=C(O)C(=O)O` was tested, and the “hERG current change (%, negative = inhibition) at 10uM” value was 0.827%. In the case of `N=c1c(C(=O)NC2CCCC2)cc2c(=O)n3ccccc3nc2n1C1CCCCC1`, the “hERG current change (%, negative = inhibition) at 10uM” value is reported as -79%. In the case of `CC(=O)c1c(C)oc2ccc(N(C(C)=O)S(=O)(=O)c3cccc([N+](=O)[O-])c3)cc12`, the “hERG current change (%, negative = inhibition) at 10uM” value is reported as 8.76%. In the case of `COc1ccc(OC)c(S(=O)(=O)n2ccnc2C)c1`, the “hERG current change (%, negative = inhibition) at 10uM” value is reported as 0.0552%. With `O=C(O)c1cccc2c(/C=N/Nc3ccccn3)c[nH]c12` the “hERG current change (%, negative = inhibition) at 10uM” value was -1.13%. For `CC(=O)Nc1cc(-c2nn(CC(=O)N3CCCCC3)c(=O)c3ccccc23)ccc1N1CCOCC1`, the “hERG current change (%, negative = inhibition) at 10uM” value was 2.8%.
